Source: PubChem BioAssay
Compounds with a hit are over-represented: about 5.4% of the library has one in this group of screens.
VACV mCherry inh: inhibitors of vaccinia virus infection (mCherry reporter signal); Vaccinia virus mCherry reporter infection, fluorescence; Potency, µM (titrated, usually from 36.5 µM), for the others: top-dose activity change, negative = inhibition, actives largely listed as inhibitors; hit rate 0.63% among 310,000; calls by dose curve; tested in A549 cells; further: nearly all actives have a fitted effect of over 35% in size
FMDV inh: blocks foot and mouth disease virus. FMDV antiviral cell-based qHTS. Potency, µM (top dose mostly 57.9 µM), for inactives: at the top dose activity change, negative = inhibition, usual class: inhibitors. hit rate 1.2% among 410,000. AID 1159524; calls by dose curve; tested in HEK293T cells; further: read-out not given here; nearly all actives have a fitted effect of over 45% in size
Lassa entry inh: Lassa virus entry inhibition; Lassa virus pseudotype entry inhibition, cell reporter; AID 540256; Potency, µM (titrated, usually from 37.9 µM), without a hit: at the top dose activity change, negative = inhibition, hits mostly inhibitors; hit rate 1.2% among 300,000; calls by dose curve; tested in HEK293 cells; further: nearly all actives have a fitted effect of over 50% in size
Sm TGR block: blocks Schistosoma mansoni thioredoxin glutathione reductase. Potency, µM (series often up to 114 µM), without a hit: at the top dose activity change, negative = inhibition, usual class: inhibitors. hit rate 3% among 360,000. purified TGR, DTNB reduction, TNB absorbance 405 nm. AID 485364. Q962Y6; active means well fitted inhibition curve with a large enough effect; inconclusive means small, poorly fitted or top-dose-only effect; inactive means no such curve, though single readings can be large or run the other way; further: nearly all actives have a fitted effect of over 60% in size
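First, TGR (20 nM dispensed) and NADPH were mixed with compound. Second, a 15 min room-temperature incubation followed. Third, further NADPH and then DTNB were added to start the reaction. Finally, TNB absorbance was monitored kinetically.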
Vaccinia Venus: inhibitors of vaccinia virus (Venus reporter); Vaccinia virus Venus reporter expression, fluorescence; Potency, µM (highest dose often 36.5 µM), inactives show at the highest dose activity change, negative = inhibition, actives largely listed as inhibitors; hit rate 0.46% among 330,000; calls by dose curve; tested in A549 cells; further: nearly all actives have a fitted effect of over 30% in size
MARV entry inh: Marburg virus entry inhibition; Marburg virus pseudotyped entry inhibition, cell reporter; Potency, µM (doses to about 37.8 µM), without a hit: at the highest dose activity change, negative = inhibition, hits mostly inhibitors; hit rate 1.8% among 300,000; AID 540276; calls by dose curve; tested in HEK293 cells
* = called active by the depositor; i = inactive; u = inconclusive; x = not tested or not shown; ! = not confirmed by another sample; [ ] = remark or other dose. On the % scale 0 is the no-effect control and ±100 the full control effect; potency means the concentration at half of the fitted maximal effect.

SMILES	VACV mCherry inh	FMDV inh	Lassa entry inh	Sm TGR block	Vaccinia Venus	MARV entry inh
CCC(C)NC(=O)c1cc(-c2cccc(OC)c2)on1 (centres undefined)	-1.7%	41.4%	1.8%[46.1 µM]	6.0%	-1.6%	u
CSCCC1Nc2ccc(S(=O)(=O)N3CCOCC3)cc2NC1=O (centres undefined)	-1.4%	0.7%	2.3%	50.1µM*	4.1%	-8.2%[46.1 µM]
O=c1[nH]c2ccc(NC(=S)Nc3ccc(Cl)cc3Cl)cc2[nH]1	x	0.4%	-6.0%	11.2µM*	x	1.0%
O=C(O)CCC(=O)Nc1cccc(-c2nnc(-c3ccccc3)o2)c1	x	19.3%	x	25.1µM*	x	x
C=CCOc1c(OC)cc(/C=N/Nc2cccc(C(=O)O)c2)c(Br)c1Br	i	11.4%	-0.1%	56.2µM*	-13.1%	u
CSc1nnc(C)c(=O)n1COC(=O)c1cc(Cl)ccc1[N+](=O)[O-]	-28.4%	-29.0%	-2.1%[46.1 µM]	22.4µM*	-6.2%	-17.5%[46.1 µM]
COc1ccc(C(CNC(=O)c2cccc([N+](=O)[O-])c2)N2CCOCC2)cc1 (centres undefined)	-11.6%	-18.9%	12.4%[46.1 µM]	0.1%	-10.2%	7.4%[46.1 µM]
Cc1cc(C(=O)N2CC=C(c3ccccc3)CC2)c2ccccc2n1	u	u	u	-0.5%	u	u
O=C(C1Cc2ccccc2CN1S(=O)(=O)c1ccc(F)cc1)N1CCCCC1 (centres undefined)	x	0.0%	u	0.9%	x	-13.2%
Oc1c(Cl)cc(Cl)cc1C=Nc1ccccc1N1CCCC1	x	x	-12.4%	15.8µM*	x	-15.3%
COc1ccc(/C=C2/SC(=S)N(CCCC(=O)Nc3ccccc3C(=O)O)C2=O)cc1	i	8.91µM*	2.82µM*	-6.6%	20.2%	7.94µM*
CCOc1ccc(-c2nn(-c3ccccc3)cc2C2NC(=O)NC(C)=C2C(=O)OC(C)C)cc1 (centres undefined)	-9.8%	-5.3%	-23.2%[46.1 µM]	1.5%	-7.9%	u
O=C(COC(=O)/C=C/c1ccco1)NCCc1ccccc1	i	12.6%	-3.7%	22.4µM*	-8.5%	29.1%
O=C(Nc1ccccc1C(F)(F)F)c1noc2c1CCCCC2	-2.7%	0.9%	23.1%[46.1 µM]	5.1%	-1.8%	u
Nc1ccccc1SC1CC(=O)N(c2ccc(Cl)c(Cl)c2)C1=O (centres undefined)	-10.9%	-24.8%	x	4.9%	u	x
CCOCCCNC(=O)C(c1ccccc1)N(Cc1cccs1)C(=O)c1ccc(NC(C)=O)cc1 (centres undefined)	-3.4%	-19.8%	-3.6%[46.1 µM]	1.9%	9.1%	u
CCN1CCN(/C=N/c2nc3c(s2)CCCC3)CC1	i	x	u	-0.7%[11.4 µM]	-7.1%	5.8µM*
CC(C)(C)c1ccc(C(=O)NCCCN2CCN(CCCNC(=O)c3ccc(C(C)(C)C)cc3)CC2)cc1	u	-17.9%	u	0.4%	11.2µM*	u
COc1ccc(/C=N/Nc2nc(-c3ccc(C)cc3)c(NC(C)=O)s2)cc1	10µM*	52.8%	10.5%[46.1 µM]	4.2%	-18.4%	14.6%[46.1 µM]
CC(C)(C)c1ccc(C2CC2C(=O)N/N=C\c2ccc[nH]2)cc1 (centres undefined)	u	-19.0%	u	0.0%	3.98µM*	u
CSc1ncccc1C(=O)NCC1Cc2cc(-c3cnccn3)cc(Cl)c2O1 (centres undefined)	i	11.8%	x	x	-12.5%	x
CCCCc1c(-c2ccccc2OC)ncn1CCc1ccccc1	i	u	x	x	u	x
Cc1ccc(S(=O)(=O)N(CC(O)Cn2c3ccccc3c3ccccc32)c2cccc(C(=O)NCCO)c2)cc1 (centres undefined)	-11.3%	u	u	3.7%	-11.8%	u
COc1ccc(C(=O)N/C(=C/c2ccco2)C(=O)N2CCCCCC2)cc1	-1.2%	12.4%	-2.1%[46.1 µM]	44.7µM*	1.7%	24.9%[46.1 µM]
Cc1ccc(-c2cccc(NC(=O)C3C(C(=O)O)[C@@H]4C=C[C@H]3C4)c2)o1 (some centres undefined)	x	-5.9%	-13.4%	20µM*	-15.2%	2.9%
CCNC(=S)Nc1cc(OCC)c(NC(=O)c2ccco2)cc1OCC	-13.3%	6.0%	u	2.1%	-13.4%	-3.2%
Cc1ccc(-n2c(SCC(=O)NCc3ccco3)nnc2-c2cccnc2)cc1	i	-4.3%	9.7%	44.7µM*	-1.8%	3.2%
C#CCCCO/N=C1\C[C@@H](O)[C@@H](O)[C@@H]2[C@@H]3C(=O)N(C[C@@H]4CCCO4)C(=O)[C@@H]3CC[C@@H]12	x	x	x	x	x	3.5%[14.2 µM]
CC(C)CC(=O)Nc1cccc(-c2cn3cccnc3n2)c1	-15.5%	31.1%	14.6%[46.1 µM]	-0.1%	-1.3%	x
